“And” between values parts separate entries of the source, which are not always exact repeats. Equal values may be shown once. Records with an inconclusive call do not appear. The source made the active and inactive calls.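 The calls were made as follows, unless noted: active = normalized viability below 100% at a tested concentration; inactive = the rest.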

Results on nine compounds are retold here after PubChem BioAssay.

A short description of assay [1]: JHH-DIPG-1 glioma cell viability, MIPE5.0 library, CellTiter-Glo luminescence, qHTS (AID 1347067; cut-off not given, nearly all actives have AC50 up to about 26 µM;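 also: cells exposed to compound for 48 hours before readout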). To be noted: JHH-DIPG-1 glioma viability, CellTiter-Glo ATP luminescence. A general note: In ATP-based viability assays light output follows the ATP content of the culture.
A short description of assay [2]: growth inhibition of DIPG cells – cell-based, MIPE5.0 library, qHTS (AID 1347068; cut-off not given, nearly all actives have IC50 up to about 30 µM;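 as to IC50: cells exposed to compound for 48 hours before viability readout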). To be noted: SU-DIPG-XXV viability. On the technique in general: Quantitative high-throughput screening tests each substance at several concentrations.
A short description of assay [3]: liver-stage malaria parasite load reduction – cell-based, known kinase inhibitor set, luminescence, hepatoma host viability (AID 624392; call rule not given here;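 also: infected cells incubated roughly two days before readout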). To be noted: Plasmodium liver stage in hepatoma cells, luciferase luminescence, concentration not given here; liver cell % of control: measured here: host liver cell viability; parasite % of control: stronger effect = lower value.
The nature of assay [4]: P. berghei load reduction in hepatocytes – cell-based, HepG2, luciferase luminescence, HepG2 viability, primary screen (AID 624349; in the data active = parasite load remaining mostly below about 12%, no sharp cut-off; inactive = mostly above about 10%;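 also: 100% = mean of DMSO negative control wells on the same plate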). To be noted: P. berghei liver stage in HepG2, luciferase luminescence, concentration not given here; parasite load remaining: stronger effect = lower value; viability: measured here: HepG2 viability without parasites.
In assay [5] the test system is Hepatitis C virus NS3 helicase. Put plainly: blockers of NS3h binding to ssDNA – biochemical, fluorescence polarization, LOPAC1280 library, primary screen (AID 687035; in the data active = inhibition above about 37%). To be noted: Purified HCV NS3 helicase, Cy5-dT15 ssDNA binding fluorescence polarization; stronger effect = higher value; concentration not given here.
Assay [6] can be described thus: compounds altering Cy5-DNA-NS3h complex signal – biochemical, LOPAC1280, artefact control for HCV NS3 helicase inhibitor project (AID 687037; call rule not given here). Conditions: Cy5-DNA-NS3h complex fluorescence interference counterscreen. A general note: Counterscreens check selectivity or assay interference.
A short description of assay [7]: viability loss with induced miR-34 in A549 – imaging, A549 dox-inducible miR-34, nuclei and caspase counts, primary screen (AID 1347080;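 active = compounds whose cell count with miR-34 switched on is under 0.7 times the count with it off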). Conditions: A549 miR-34 inducible, Hoechst nuclei count, 48 h.
The nature of assay [8]: blockers of cellular phospholipid synthesis – cell-based, LOPAC library, screen 4, primary screen (AID 1347384; call rule not given here). Conditions: animal cells, phospholipid biosynthesis inhibition screen; at 10 µM.
The nature of assay [9]: galactose survival enhancers in mitochondrial complex I cybrids – cell-based, galactose medium, ATP luminescence, primary screen (AID 1645843;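 active = z-score of at least 1.8 in each of two replicates, scored against plate mean and spread of sample wells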;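 also: positive z means more ATP and so rescue of galactose-driven cybrid death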). Conditions: complex I mutant cybrid cells, 72 h, stronger effect = higher value.
The nature of assay [10]: viability loss in pontine glioma line – cell-based, SU-DIPG-XXV, MIPE5.0, CellTiter-Glo, qHTS, dose response (AID 1347065; cut-off not given, nearly all actives have AC50 up to about 26 µM;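 also: cells exposed to compound for 48 hours before ATP readout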). Conditions: CellTiter-Glo ATP luminescence.
The nature of assay [11]: MELAS cybrid and Rieske KO viability enhancers – cell-based, MELAS cybrids, Rieske KO mouse fibroblasts, CellTiter-Glo, primary screen (AID 1508586;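 active = mean z-score across replicates of 1.96 or higher in either the MELAS or the Rieske mutant cell line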;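 also: z relative to plate mean and SD of compound and empty wells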). To be noted: low glucose.
The nature of assay [12]: drug combination growth inhibition, ovarian cancer – cell-based, oncology-focused library, rucaparib conditional, profiling panel (AID 1508598). To be noted: patient-derived ovarian cancer cells, CellTiter-Glo viability, 144 h, stronger effect = lower value.
[13] abbreviates: stronger effect = lower value, cell number ratio, induced over uninduced.
[14] abbreviates: measured here: relative caspase fold change +Dox/-Dox.
Setting [15] is: measured here: total cells with miR-34 induction, stronger effect = lower value.
Where [16] appears, read: measured here: total cells without miR-34 induction.

As usually defined, the AC50 is the concentration giving half of the maximal activity seen. For the compound `CC/C(=C(/c1ccc(/C=C/C(=O)O)cc1)c1ccc2[nH]ncc2c1)c1ccc(F)cc1Cl`, the AC50 in assay [1] is 26.3 µM (active).

Take `CCNC(=O)Nc1ncc(-c2cc(-c3c(C)cc(OC)cc3C)nc(-c3cnccn3)n2)s1`: the outcome in assay [1] and in assay [2] was inactive.

On to `OCCC#Cc1nc(-c2ccc(F)cc2)c(-c2ccncc2)n1CCCc1ccccc1`, for which, in [3], the liver cell % of control is 306% and 93.3% and 95.7%; the parasite % of control is 3.85% (inactive) and 44.3% (inactive) and 36.9% (inactive). In [1], the AC50 is 26.3 µM (active). In [2], the compound was classed as inactive.

As usually defined, the IC50 is the concentration that inhibits the measured activity by half. For `COc1cc2c(NC3CCN(C4CCCCC4)CC3)nc(N3CCCN(C(C)C)CC3)nc2cc1OCCCN1CCCCC1`, the IC50 in assay [2] is 5.9 µM (active).

What is called viability is a read-out of living cells in per cent, often relative to untreated cells. What is called inhibition is the change of the read-out against control, counted positive when it falls. Consider `CCN1/C(=C/C(C)=O)Sc2ccc(OC)cc21`, for which the parasite load remaining in assay [4] is 36.4% (inactive). In addition, the viability in assay [4] was found to be 92.3%. Besides, the inhibition in [5] was -4% (inactive). In addition, in assay [6], the fluorescence ratio (interference) is 0.9 (inactive). Besides, the result in [1], in [2] and in assay [8] was inactive. Moreover, the fold change in [7] (setting [13]) was 1.04 (inactive); in assay [7] (setting [14]), 1.19. In addition, the cell count in assay [7] (setting [15]) was found to be 7360; in assay [7] (setting [16]), 7040. Further, the z-score in assay [9] is 0.785 (inactive).

For `Cc1csc(NC(=O)c2sc3nc4c(c(C(F)(F)F)c3c2N)CCC4)n1`, in assay [1], the call was inactive.

On to `COCCOc1ccc(N2CCN(CCn3ncc4c3nc(N)n3nc(-c5ccco5)nc43)CC2)cc1`, for which the outcome in [1] and in assay [2] was inactive.

With `O=C(O)c1ccccc1-c1ccc(/C=c2\sc3nc4cc(Br)cnc4n3c2=O)o1`, the outcome in assay [2] was inactive.

For `CN1CCN(c2ccc(OC(F)(F)F)c(Nc3ncc4c(n3)-c3c(c(C(N)=O)nn3CCO)CC4)c2)CC1`, the half-maximal activity concentration (AC50) in [10] was 0.118 µM (active). Also, the figures for the fold change in assay [7] (setting [13]) and in assay [7] (setting [14]) were 0.983 (inactive) and 0.326, respectively. Besides, the figures for the cell count in assay [7] (setting [15]) and in [7] (setting [16]) were 1120 and 1140, respectively. The z-score is 1.84 (inactive) in assay [11] (MELAS cybrid survival, CellTiter-Glo 48 h, stronger effect = higher value) and -0.694 in assay [11] (Rieske KO mouse fibroblast survival, CellTiter-Glo 72 h). Further, the viability in [12] (at 0.000305 µM, OCI-C5x cells, with rucaparib 10 µM, 100% = cells with rucaparib alone) is 119% (inactive); in [12] (at 0.000305 µM, OCI-C5x cells, without rucaparib), 114% (inactive); in assay [12] (at 0.000305 µM, OCI-P5x cells, with rucaparib 20 µM, 100% = cells with rucaparib alone), 90% (active); in [12] (at 0.000305 µM, OCI-P5x cells, without rucaparib) it was 84.5% (active); in [12] (at 0.00122 µM, OCI-C5x cells, with rucaparib 10 µM, 100% = cells with rucaparib alone), 125% (inactive); in assay [12] (at 0.00122 µM, OCI-C5x cells, without rucaparib) it was 112% (inactive). The viability is 94.4% (active) in [12] (at 0.00122 µM, OCI-P5x cells, with rucaparib 20 µM, 100% = cells with rucaparib alone); 86.5% (active) in assay [12] (at 0.00122 µM, OCI-P5x cells, without rucaparib); 123% (inactive) in assay [12] (at 0.00488 µM, OCI-C5x cells, with rucaparib 10 µM, 100% = cells with rucaparib alone); 105% (inactive) in assay [12] (at 0.00488 µM, OCI-C5x cells, without rucaparib); 88.1% (active) in assay [12] (at 0.00488 µM, OCI-P5x cells, with rucaparib 20 µM, 100% = cells with rucaparib alone); 58.9% (active) in assay [12] (at 0.00488 µM, OCI-P5x cells, without rucaparib). Moreover, the viability in assay [12] (at 0.0195 µM, OCI-C5x cells, with rucaparib 10 µM, 100% = cells with rucaparib alone) was 125% (inactive); in assay [12] (at 0.0195 µM, OCI-C5x cells, without rucaparib), 60% (active); in assay [12] (at 0.0195 µM, OCI-P5x cells, with rucaparib 20 µM, 100% = cells with rucaparib alone), 78.1% (active); in assay [12] (at 0.0195 µM, OCI-P5x cells, without rucaparib), 20.2% (active); in assay [12] (at 0.0781 µM, OCI-C5x cells, with rucaparib 10 µM, 100% = cells with rucaparib alone), 67.6% (active); in assay [12] (at 0.0781 µM, OCI-C5x cells, without rucaparib), 40.8% (active). The viability is 64.7% (active) in [12] (at 0.0781 µM, OCI-P5x cells, with rucaparib 20 µM, 100% = cells with rucaparib alone); 14.3% (active) in [12] (at 0.0781 µM, OCI-P5x cells, without rucaparib); 49.1% (active) in assay [12] (at 0.313 µM, OCI-C5x cells, with rucaparib 10 µM, 100% = cells with rucaparib alone); 27.6% (active) in assay [12] (at 0.313 µM, OCI-C5x cells, without rucaparib); 70% (active) in assay [12] (at 0.313 µM, OCI-P5x cells, with rucaparib 20 µM, 100% = cells with rucaparib alone); 13.1% (active) in assay [12] (at 0.313 µM, OCI-P5x cells, without rucaparib). In addition, the viability was 37.5% (active) in assay [12] (at 1.25 µM, OCI-C5x cells, with rucaparib 10 µM, 100% = cells with rucaparib alone); 28.9% (active) in [12] (at 1.25 µM, OCI-C5x cells, without rucaparib); 73.8% (active) in assay [12] (at 1.25 µM, OCI-P5x cells, with rucaparib 20 µM, 100% = cells with rucaparib alone); 13.7% (active) in assay [12] (at 1.25 µM, OCI-P5x cells, without rucaparib); 40.7% (active) in [12] (at 5 µM, OCI-C5x cells, with rucaparib 10 µM, 100% = cells with rucaparib alone); 26.6% (active) in [12] (at 5 µM, OCI-C5x cells, without rucaparib). The viability was 74.1% (active) in [12] (at 5 µM, OCI-P5x cells, with rucaparib 20 µM, 100% = cells with rucaparib alone) and 14.5% (active) in assay [12] (at 5 µM, OCI-P5x cells, without rucaparib).
